Sequences and labels used below:
B1: VH:VL chains; a variant is named by its letters at X, in order (parent)
chain 1: QVQLVQSGAEVKKPGASVKVSCKASGYTFTDYXMHWVRQAPGQGLEWMGXVNPNXXXTTYNQKFEGRVTMTTDTSTSTAYMELRSLRSDDTAVYYCARXNXLDXWGQGTTVTVSS
chain 2: DIQMTQSPSSLSASVGDRVTITCSVSSSVSSIYLHWYQQKPGKAPKLLIYSTSNLASGVPSRFSGSGSGTDFTLTISSLQPEDFATYYCQVYSGYPLTFGGGTKVEIK

The other results are listed elsewhere or left out. The true hit rate is not given.

In this test the parent is B1. In words: yeast display scFab, FACS + sequencing. The conditions noted are these: with MET. The gist of the method: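 For FACS, yeast displaying a heavy-chain CDR mutant scFab library were labelled with 1 nM HGFR-Fc and anti-Myc (PBSB, 1% milk, 3 h, room temperature), and the top 50% antigen-positive cells were gated. Input and round-3 sorted populations were deep sequenced in two replicates. The binding call was positive for sequences occurring in both antigen-positive samples and negative for sequences occurring only in input.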
Consider STTGSASF, for which the antigen binding call was “no binding”.

Turning to FKGRGSLS, the antigen binding call was “binds”.

On to FKGRGSSS, for which the antigen binding call is “binds”.

With FKGRDSGS, the antigen binding call is reported as “no binding”.

With VGATSVSF, the antigen binding call is listed as “no binding”.

For YARADDGS, the antigen binding call is reported as “no binding”.

With VEAGDAGS, the antigen binding call is reported as “no binding”.

With DAEKGAWA, the antigen binding call was “no binding”.

As for DRGRDDVV, the antigen binding call is reported as “no binding”.

As for FRTRDFLV, the antigen binding call is “no binding”.

Turning to YRTRDDVY, the antigen binding call was “no binding”.

On to YRTRDALV, for which the antigen binding call is “binds”.

Consider YRTRDAWV, for which the antigen binding call is listed as “binds”.

Consider YRGRDYGV, for which the antigen binding call is on record as “no binding”.

As to YRGRDALV, the antigen binding call is reported as “binds”.

For the variant VRTEDAWV, the antigen binding call was “no binding”.

As for ARGRDAWV, the antigen binding call is recorded as “no binding”.

On to FRGRDDLV, for which the antigen binding call is on record as “no binding”.

Take YRTRDDVV: the antigen binding call was “binds”.

As for YARADDGD, the antigen binding call is “no binding”.

Take YAAETDVF: the antigen binding call is given as “no binding”.

Turning to VKEKGDGS, the antigen binding call is “no binding”.

Turning to VKGTGFLD, the antigen binding call is “no binding”.

Consider YRAKGSLA, for which the antigen binding call is “binds”.

For the variant YRAKGALA, the antigen binding call was “binds”.

For the variant ATGANAAV, the antigen binding call is given as “no binding”.

On to AGGRSFVF, for which the antigen binding call was “no binding”.

For the variant YEGRNVGV, the antigen binding call is listed as “no binding”.

As for VAGTGDLA, the antigen binding call is recorded as “no binding”.

In the case of DEGGTDWD, the antigen binding call was “no binding”.

On to YRAKGVGA, for which the antigen binding call is “binds”.

As to YRAKGYGA, the antigen binding call is “no binding”.

For the variant YRAKGAGA, the antigen binding call is “binds”.

Regarding SARGGYWY, the antigen binding call is given as “no binding”.

Consider YRRGGAAY, for which the antigen binding call is “binds”.

With YRKGGDLY, the antigen binding call is reported as “no binding”.

With YRRRGAAY, the antigen binding call is on record as “binds”.

Consider SRKEGAAY, for which the antigen binding call is listed as “no binding”.

DARGGAVY: the antigen binding call is “no binding”.

Turning to YRKGGAAY, the antigen binding call is reported as “binds”.

On to YRRKGAAY, for which the antigen binding call is “binds”.

Turning to STGRADWA, the antigen binding call was “no binding”.

As for SEARSALV, the antigen binding call is on record as “no binding”.

As to DEGGTSGV, the antigen binding call is reported as “no binding”.

Regarding FKKGDAVS, the antigen binding call was “no binding”.

Regarding FKKGSAVV, the antigen binding call is recorded as “binds”.

Turning to FKKGSYVF, the antigen binding call was “no binding”.

On to DKEGGAAV, for which the antigen binding call is recorded as “no binding”.

Consider FKKGSAAV, for which the antigen binding call is recorded as “binds”.

For the variant VAGGDDVF, the antigen binding call was “no binding”.

As to DEGKAAGS, the antigen binding call was “no binding”.

In the case of YRRRGASA, the antigen binding call was “binds”.

YRRRGVSA: the antigen binding call was “binds”.

With VTGRAALA, the antigen binding call is “no binding”.

On to SERRDVLY, for which the antigen binding call is reported as “no binding”.

With DRAGDDWA, the antigen binding call is “no binding”.

For the variant VTETGSLV, the antigen binding call is “no binding”.

Consider YRTRDSAS, for which the antigen binding call is given as “binds”.

As for DAKRDSAS, the antigen binding call was “no binding”.

YRGRDSAS: the antigen binding call is “binds”.

On to SAKRDSAS, for which the antigen binding call was “no binding”.

For the variant YRGGDDSS, the antigen binding call is on record as “no binding”.

In the case of YRGRDSVS, the antigen binding call is recorded as “binds”.

Turning to DRGRDDGS, the antigen binding call is recorded as “no binding”.

For VTGGDSAS, the antigen binding call is “no binding”.

For YRGGDSAS, the antigen binding call is given as “binds”.

Regarding FRGRDFVS, the antigen binding call is “no binding”.

For the variant VEAGDDSA, the antigen binding call was “no binding”.

On to SEARSDVY, for which the antigen binding call is reported as “no binding”.

In the case of YTEGDFAV, the antigen binding call is listed as “no binding”.

Turning to VGRGNVGV, the antigen binding call is on record as “no binding”.

For YRGEGSAS, the antigen binding call was “binds”.

Consider DATGGDVD, for which the antigen binding call is listed as “no binding”.

Take SEKGGSSA: the antigen binding call was “no binding”.

For the variant SKKRGAAA, the antigen binding call is recorded as “binds”.

As for SKKTGDLY, the antigen binding call is listed as “no binding”.

For SKKRGAWA, the antigen binding call was “binds”.

In the case of SKKRGAWY, the antigen binding call is on record as “binds”.

In the case of SKERGDAA, the antigen binding call is recorded as “no binding”.

On to SEGRGAAA, for which the antigen binding call is “no binding”.

Take SKGASAWA: the antigen binding call is “no binding”.

Regarding SKGEGDWA, the antigen binding call is reported as “no binding”.

As to SKKRGASA, the antigen binding call is “binds”.

Regarding SKERGDWY, the antigen binding call is on record as “no binding”.

With SKTKSSSA, the antigen binding call is recorded as “no binding”.

Turning to VEKEGDGS, the antigen binding call is listed as “no binding”.

For the variant YAAKNDGA, the antigen binding call is “no binding”.

As for YEGGADVV, the antigen binding call is given as “no binding”.

Regarding YRRGGSGY, the antigen binding call is listed as “binds”.

Turning to YRRGGAGY, the antigen binding call is “binds”.

Take VAGTGDLY: the antigen binding call is given as “no binding”.

As to VRTRAAVD, the antigen binding call was “binds”.

In the case of VRTRASVD, the antigen binding call is “binds”.

For the variant VTTRAAVS, the antigen binding call is recorded as “no binding”.

On to VRERSSVD, for which the antigen binding call is reported as “no binding”.

On to VTTRASGD, for which the antigen binding call is recorded as “no binding”.

VRAGADVD: the antigen binding call is given as “no binding”.

Regarding YTAGSDGV, the antigen binding call was “no binding”.

Turning to YKGRGYGA, the antigen binding call is given as “binds”.

Consider VKGEGYGA, for which the antigen binding call is listed as “no binding”.

Consider VKGRGYGA, for which the antigen binding call is recorded as “binds”.

In the case of VAGAGYGA, the antigen binding call is on record as “no binding”.

Turning to VRRGDAGY, the antigen binding call is reported as “binds”.

Regarding VRRGDVGV, the antigen binding call is reported as “no binding”.

For the variant VKAKDAGY, the antigen binding call was “no binding”.

In the case of VRKKGYVY, the antigen binding call was “no binding”.

For VRRGDDVY, the antigen binding call is “no binding”.

As for VRAKGAGY, the antigen binding call is “binds”.

Regarding VEGGGSSV, the antigen binding call was “no binding”.

(Values after the emibetuzumab library of Makowski et al. (2022).)
